Tb PYK inh = qHTS of Trypanosoma Brucei Inhibitors. 410,000 tested, 0.12% active. Potency, µM (series often up to 76.8 µM), hits mostly inhibitors. TbPYK enzyme, Kinase-Glo Plus ATP luminescence, 45 min; note: nearly all actives have a fitted effect of over 50% in size
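Readout: single end-point luminescence (Kinase-Glo Plus, 10 min). Reaction conditions were TbPYK/substrate plus 130 uM ADP, 45 min at RT, pH 7.2 TEA buffer. No-enzyme wells served as controls, and data were normalized before concentration-response fitting.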
CHX counter = Cycloheximide Counterscreen for Small Molecule Inhibitors of Shiga Toxin | cell reporter, cycloheximide protein synthesis inhibition counterscreen | AID 2314, 2010 | max response, % | 300,000 tested, 12% active; in the data active = max response mostly above about 13%, no sharp cut-off; inactive = mostly below about 14%; note: read at 38.3 µM for the half of the compounds with a filed dose
FBPA Giardia inh = qHTS Assay for Inhibitors of Fructose-1,6-bisphosphate Aldolase from Giardia Lamblia | A8B2U2 | purified Giardia FBPA | Potency, µM (titrated, usually from 59.6 µM), actives largely listed as inhibitors | 290,000 tested, 0.71% active; note: nearly all actives have a fitted effect of over 55% in size
Target sequence (A8B2U2 whole entry, looked up): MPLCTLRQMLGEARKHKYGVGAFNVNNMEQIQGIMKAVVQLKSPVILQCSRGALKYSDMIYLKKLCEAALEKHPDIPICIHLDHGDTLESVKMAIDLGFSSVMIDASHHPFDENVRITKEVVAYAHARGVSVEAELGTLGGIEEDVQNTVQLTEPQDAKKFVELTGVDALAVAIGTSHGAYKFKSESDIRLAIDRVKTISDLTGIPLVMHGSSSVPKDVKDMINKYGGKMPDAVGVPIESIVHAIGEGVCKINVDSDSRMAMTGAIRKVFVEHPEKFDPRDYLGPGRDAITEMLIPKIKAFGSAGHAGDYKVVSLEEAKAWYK
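Giardia FBPA (40 nM reagent) was preincubated 10 min at RT with compound (up to 57.5 uM final), then substrate plus GAPDH/TPI/NAD/arsenate coupling system with diaphorase/resazurin was added; resorufin fluorescence (525/598 nm) was read after 20 min.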
Shiga toxin inh = A qHTS for Small Molecule Inhibitors of Shiga Toxin; AID 2315, 2010; Vero cells, Shiga toxin protein synthesis inhibition reporter; 290,000 tested, 9.2% active; inhibition, % at 38.7 µM; in the data active = inhibition mostly above about 28%, no sharp cut-off; inactive = mostly below about 43%
LmPK inh = qHTS Assay for Inhibitors of Leishmania Mexicana Pyruvate Kinase (LmPK) | Q27686 | purified LmPK, Kinase-Glo ATP luminescence, 1 h | Potency, µM (top dose mostly 57.5 µM), most hits filed as inhibitors | 290,000 tested, 0.37% active | AID 1721, 2009
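Purified LmPK (0.1 nM) converted ADP (0.1 mM) to ATP with PEP (0.5 mM) in imidazole buffer pH 7.2 with KCl and MgCl2, 1 h at room temperature. ATP was read by Kinase-Glo luminescence; data normalized to uninhibited and no-enzyme controls.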
RE007 growth inh = qHTS Assay for Inhibitors of the HIV-1 protein Vpr | S. pombe RE007 Vpr strain, BacTiter-Glo ATP luminescence, 24 h | 360,000 tested, 0.21% active | Potency, µM (highest dose often 92.2 µM), hits mostly inhibitors | AID 651644, 2012; active = well fitted falling curve with a large enough effect; note: nearly all actives have a fitted effect of over 50% in size
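Fission yeast strain RE007, carrying one chromosomally integrated HIV-1 vpr copy, was seeded at OD 0.01 in PMG+AL medium with 23 nL pinned compound. After 24 h at 30 °C and 99% humidity, viability was read by BacTiter-Glo luminescence.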
Large screens that a line does not name were inactive. Many of the other results were omitted from the sample, so hits are more common in it than they were. Unless noted, calls come from the whole dose curve; as a rule, active = well fitted curve in the direction sought with a large enough effect; inconclusive = small, poorly fitted or top-dose-only effect, or another doubt; inactive = no such curve, though single readings can be large; an effect the other way counts as inactive or inconclusive.

COc1cccc(-c2nnc(-c3ccc4ccccc4c3)o2)c1	RE007 growth inh inconclusive (no result: CHX counter, FBPA Giardia inh, Shiga toxin inh, LmPK inh)
CCc1ccc(C2c3c(-c4cc(C)ccc4O)n[nH]c3C(=O)N2Cc2cccnc2)cc1 (configuration not stated)	none (no result: CHX counter, FBPA Giardia inh, Shiga toxin inh, LmPK inh, RE007 growth inh)
COc1ccc2cc(C3OCCO3)c(Cl)nc2c1	CHX counter 60, Shiga toxin inh 128
COC(=O)c1cnn(-c2nc(-c3ccccc3)cs2)c1N	CHX counter 42, Shiga toxin inh 40
O=C(O)CCCNC(=O)Nc1ccccc1	none
Cc1ccc(S(=O)(=O)Oc2ccc(C)cc2/C=N/N=C2\NC(=O)C(C)S2)cc1 (configuration not stated)	CHX counter 30, Shiga toxin inh 73
Cn1ccnc1SCC(=O)c1ccc(Cl)cc1	CHX counter 37, Shiga toxin inh 118
CCCSc1ccc(-c2nn(-c3ccccc3)cc2/C=C(/C#N)C(=O)N2CCOCC2)cc1	CHX counter 16
CC(C)(C)c1csc(NC(=O)Cc2cccs2)n1	CHX counter 33, Shiga toxin inh 61
CCc1ccc(-c2nc(-c3ccncc3)no2)cc1	CHX counter 42, Shiga toxin inh 85
c1cncc(-c2csc(-c3cccnc3)n2)c1	none
CCCCn1nnc(NC(=O)c2ccc(-c3ccccc3)cc2)n1	CHX counter 41, Shiga toxin inh active
C/C(=N\Nc1cc(-c2ccccc2)nc(-c2ccc(Br)cc2)n1)c1cccc(N)c1	none (no result: CHX counter, FBPA Giardia inh, Shiga toxin inh, LmPK inh)
COc1cc(Cl)c(NC(=O)c2cc3ccccn3n2)c(OC)c1	none (no result: CHX counter, FBPA Giardia inh, Shiga toxin inh, LmPK inh, RE007 growth inh)
COc1ccc(NC(=O)c2ccc(COCC(F)(F)C(F)F)cc2)cc1	CHX counter 53, Shiga toxin inh active
CCCOc1ccc(C(=O)Nc2cccnc2)cc1	CHX counter 29 (no result: Shiga toxin inh)
Cc1cccc(-c2cc3nc4c(c(N5CCCC(O)C5)n3n2)CCC4)c1 (configuration not stated)	none
O=C(Nc1ccccc1Br)c1cc(=O)c2ccccc2o1	Shiga toxin inh 99
O=C(Nc1cccc(C(F)(F)F)c1)c1ccco1	CHX counter 11, RE007 growth inh inconclusive
CCc1cc2c(=O)n(-c3ccccc3)cnc2s1	CHX counter 53, Shiga toxin inh 105
COc1ccc(N2C(=O)c3ccc(C(=O)Nc4ccc(NC(C)=O)cc4)cc3C2=O)cc1	none
O=C(NCC1CCOCC1)c1cc(COc2ccc(F)cc2F)on1	none (no result: FBPA Giardia inh)
COc1ccc(/C=N/NC(=O)CN2CCCC2)cc1	none
c1ccc(Cn2c(-c3cncs3)nc3ccccc32)cc1	CHX counter 60
Cc1ccc(C)c(NC(=O)c2cc(S(=O)(=O)N3CCCCCC3)ccc2F)c1	none (no result: CHX counter, FBPA Giardia inh, Shiga toxin inh, LmPK inh, RE007 growth inh)
NC(=O)c1ccc(-c2ccc(Br)cc2)o1	Shiga toxin inh 56
O=C(Nc1ccc(Cl)cc1)c1ccc(Br)cc1F	CHX counter 44, Shiga toxin inh 86
O/N=C/c1cc(Cl)ccc1OCc1ccccc1Cl	none
CCCCNC(=O)N(C)c1nc2ccccc2s1	CHX counter 50, Shiga toxin inh 68
CC[C@H](C)[C@H](NC(=O)[C@H](CCC(=O)O)NC(=O)CNC(=O)[C@H](CCCCN)NC(=O)[C@H](CCC(=O)O)NC(=O)[C@H](CCSC)NC(=O)[C@H](CCSC)NC(=O)[C@H](CCSC)NC(=O)[C@H](CCC(=O)O)NC(=O)CNC(=O)[C@H](CO)NC(=O)[C@H](CO)NC(=O)[C@H](CO)NC(=O)[C@@H](N)CC(N)=O)C(=O)N[C@@H](CCCCN)C(=O)O	none (no result: Tb PYK inh, LmPK inh, RE007 growth inh)
CC1(C)NC(=O)N(c2ccc([N+](=O)[O-])c(C(F)(F)F)c2)C1=O	none (no result: CHX counter, Shiga toxin inh, LmPK inh)
COc1cccc(CNCCNC(=O)c2nonc2N)c1	none
CCC(C(=O)Nc1ccc(F)cc1F)n1nc(-c2ccccc2)c2c(c1=O)CCCC2 (configuration not stated)	none (no result: CHX counter, FBPA Giardia inh, Shiga toxin inh, LmPK inh, RE007 growth inh)
CN(CC(=O)Nc1c(Cl)cccc1Cl)C(=O)CCNS(=O)(=O)c1ccccc1C(F)(F)F	none (no result: CHX counter, FBPA Giardia inh, Shiga toxin inh, LmPK inh)
COc1ccc(S(=O)(=O)N2CCCCC2c2cc(C(=O)NCc3ccccc3)no2)cc1 (configuration not stated)	none (no result: CHX counter, FBPA Giardia inh, Shiga toxin inh, LmPK inh)
COc1ccc(C2Nc3ccccc3C(=O)N2Cc2ccco2)cc1COc1ccc(F)cc1 (configuration not stated)	CHX counter 60.2, Shiga toxin inh 40.4
Cn1c(/C=C/c2ccc(Cl)cc2)nc2ccccc2c1=O	Tb PYK inh inconclusive, CHX counter 24, Shiga toxin inh 46

Compound activity deposited in PubChem by National Center for Advancing Translational Sciences (NCATS).
